# From PubChem BioAssay AID1159580 (chemical genetic matrix, 2015)
# Several values for one entry are separate records, joined by “and”; a condition that tells them apart may be missing. Equal entries are not always repeated. Screen size: about 5,500 compounds; about 2,000 (36%) were called active. Inconclusive results (about 18%) are left out. Cut-off read from the data, not from the text of the source: active = normalized growth mostly below about 0.91 (no sharp cut-off); inconclusive = no clear call, values can overlap the other calls; inactive = mostly above about 0.92. The list shows a part of the results.
# Assay: chemical genetic growth profiling, strain panel (AID 1159580);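 note: tested at 20 µM; growth read once vehicle control cultures reached saturation at 30 °C; 1 = growth at the plate median or of vehicle wells; lower values mean less growth of the strain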
# Settings: S. cerevisiae deletion strains, growth OD
smiles,measurement,setting,value
Oc1cccc2cccnc12,normalized growth,"locus YAL021C, strain ccr4, stronger effect = lower value",0.0769 (active)
same,normalized growth,"locus YAL026C, strain drs2, stronger effect = lower value",0.0625 (active)
same,normalized growth,"locus YAL030W, strain snc1, stronger effect = lower value",0.0718 (active)
same,normalized growth,"locus YBL061C, strain skt5, stronger effect = lower value",0.0722 (active)
same,normalized growth,"locus YBR009C, strain hhf1, stronger effect = lower value",0.0681 (active)
same,normalized growth,"locus YBR021W, strain FUR4, stronger effect = lower value",0.0928 (active)
same,normalized growth,"locus YBR023C, strain chs3, stronger effect = lower value",0.076 (active)
same,normalized growth,"locus YBR171W, strain sec66, stronger effect = lower value",0.076 (active)
same,normalized growth,"locus YBR229C, strain ROT2, stronger effect = lower value",0.0533 (active)
same,normalized growth,"locus YBR231C, strain swc5, stronger effect = lower value",0.0897 (active)
same,normalized growth,"locus YBR279W, strain paf1, stronger effect = lower value",0.0618 (active)
same,normalized growth,"locus YCL011C, strain gbp2, stronger effect = lower value",0.0567 (active)
same,normalized growth,"locus YCL016C, strain dcc1, stronger effect = lower value",0.229 (active)
same,normalized growth,"locus YCL029C, strain bik1, stronger effect = lower value",0.738 (active)
same,normalized growth,"locus YCL061C, strain MRC1, stronger effect = lower value",0.064 (active)
same,normalized growth,"locus YCL069W, strain vba3, stronger effect = lower value",0.0627 (active)
same,normalized growth,"locus YCR088W, strain abp1, stronger effect = lower value",0.0593 (active)
same,normalized growth,"locus YDL005C, strain med2, stronger effect = lower value",0.646 (active)
same,normalized growth,"locus YDL035C, strain GPR1, stronger effect = lower value",0.0493 (active)
same,normalized growth,"locus YDL040C, strain nat1, stronger effect = lower value",0.476 (active)
same,normalized growth,"locus YDL074C, strain BRE1, stronger effect = lower value",0.0979 (active)
same,normalized growth,"locus YDL101C, strain DUN1, stronger effect = lower value",0.869 (active)
same,normalized growth,"locus YDL134C, strain PPH21, stronger effect = lower value",0.0515 (active)
same,normalized growth,"locus YDL185W, strain tfp1, stronger effect = lower value",0.0598 (active)
same,normalized growth,"locus YDL192W, strain arf1, stronger effect = lower value",0.0601 (active)
same,normalized growth,"locus YDR001C, strain nth1, stronger effect = lower value",0.0574 (active)
same,normalized growth,"locus YDR069C, strain doa4, stronger effect = lower value",0.0712 (active)
same,normalized growth,"locus YDR101C, strain arx1, stronger effect = lower value",0.375 (active)
same,normalized growth,"locus YDR137W, strain rgp1, stronger effect = lower value",0.0843 (active)
same,normalized growth,"locus YDR159W, strain sac3, stronger effect = lower value",0.616 (active)
same,normalized growth,"locus YDR162C, strain NBP2, stronger effect = lower value",0.0547 (active)
same,normalized growth,"locus YDR195W, strain ref2",0.117 (active)
same,normalized growth,"locus YDR297W, strain sur2, stronger effect = lower value",0.0588 (active)
same,normalized growth,"locus YDR318W, strain mcm21, stronger effect = lower value",0.0646 (active)
same,normalized growth,"locus YDR334W, strain swr1, stronger effect = lower value",0.0621 (active)
same,normalized growth,"locus YDR335W, strain msn5, stronger effect = lower value",0.0595 (active)
same,normalized growth,"locus YDR388W, stronger effect = lower value",0.0582 (active)
same,normalized growth,"locus YDR392W, strain spt3, stronger effect = lower value",0.0932 (active)
same,normalized growth,"locus YDR502C, strain sam2, stronger effect = lower value",0.0651 (active)
same,normalized growth,"locus YEL003W, strain gim4, stronger effect = lower value",0.0548 (active)
same,normalized growth,"locus YEL037C, strain rad23, stronger effect = lower value",0.0582 (active)
same,normalized growth,"locus YEL061C, strain CIN8 (second series), stronger effect = lower value",0.0606 (active)
same,normalized growth,"locus YEL061C, strain CIN8, stronger effect = lower value",0.0683 (active)
same,normalized growth,"locus YER015W, strain faa2, stronger effect = lower value",0.0643 (active)
same,normalized growth,"locus YER016W, strain bim1, stronger effect = lower value",0.0729 (active)
same,normalized growth,"locus YER110C, stronger effect = lower value",0.107 (active)
same,normalized growth,"locus YER111C, strain swi4, stronger effect = lower value",0.0869 (active)
same,normalized growth,"locus YER155C, strain BEM2 (second series), stronger effect = lower value",0.0885 (active)
same,normalized growth,"locus YER155C, strain BEM2, stronger effect = lower value",0.503 (active)
same,normalized growth,"locus YER167W, strain BCK2, stronger effect = lower value",0.0575 (active)
same,normalized growth,"locus YFR010W, strain ubp6, stronger effect = lower value",0.0669 (active)
same,normalized growth,"locus YGL078C, strain dbp3, stronger effect = lower value",0.0567 (active)
same,normalized growth,"locus YGL086W, strain mad1, stronger effect = lower value",0.0544 (active)
same,normalized growth,"locus YGL167C, strain pmr1, stronger effect = lower value",0.113 (active)
same,normalized growth,"locus YGL173C, strain kem1, stronger effect = lower value",0.07 (active)
same,normalized growth,"locus YGL227W, strain vid30, stronger effect = lower value",0.0635 (active)
same,normalized growth,"locus YGL240W, strain doc1, stronger effect = lower value",0.0777 (active)
same,normalized growth,"locus YGL248W, strain PDE1, stronger effect = lower value",0.0532 (active)
same,normalized growth,"locus YGL253W, strain hxk2, stronger effect = lower value",0.0539 (active)
same,normalized growth,"locus YGR135W, strain pre9, stronger effect = lower value",0.0644 (active)
same,normalized growth,"locus YGR252W, strain gcn5, stronger effect = lower value",0.152 (active)
same,normalized growth,"locus YHR013C, strain ard1, stronger effect = lower value",0.105 (active)
same,normalized growth,"locus YHR027C, strain rpn1, stronger effect = lower value",0.0611 (active)
same,normalized growth,"locus YHR030C, strain SLT2, stronger effect = lower value",0.0533 (active) and 0.903 (inactive)
same,normalized growth,"locus YHR079C, strain IRE1 (second series), stronger effect = lower value",0.0905 (active)
same,normalized growth,"locus YHR079C, strain IRE1, stronger effect = lower value",0.908 (inactive)
same,normalized growth,"locus YHR094C, strain hxt1, stronger effect = lower value",0.0596 (active)
same,normalized growth,"locus YHR129C, strain ARP1, stronger effect = lower value",0.576 (active)
same,normalized growth,"locus YHR142W, strain chs7, stronger effect = lower value",0.0731 (active)
same,normalized growth,"locus YHR200W, strain rpn10, stronger effect = lower value",0.0598 (active)
same,normalized growth,"locus YIL066C, strain RNR3, stronger effect = lower value",0.156 (active)
same,normalized growth,"locus YIL073C, strain SPO22, stronger effect = lower value",0.0972 (active)
same,normalized growth,"locus YIL125W, strain kgd1, stronger effect = lower value",0.0587 (active)
same,normalized growth,"locus YIR030C, strain dcg1, stronger effect = lower value",0.0603 (active)
same,normalized growth,"locus YJL092W, strain hpr5, stronger effect = lower value",0.058 (active)
same,normalized growth,"locus YJL095W, strain BCK1 (second series), stronger effect = lower value",0.09 (active)
same,normalized growth,"locus YJL095W, strain BCK1, stronger effect = lower value",0.165 (active) and 0.93 (inactive)
same,normalized growth,"locus YJL115W, strain asf1, stronger effect = lower value",0.0712 (active)
same,normalized growth,"locus YJL129C, strain trk1, stronger effect = lower value",0.0863 (active)
same,normalized growth,"locus YJL134W, strain LCB3, stronger effect = lower value",0.388 (active)
same,normalized growth,"locus YJL154C, strain vps35, stronger effect = lower value",0.0589 (active)
same,normalized growth,"locus YJL164C, strain tpk1, stronger effect = lower value",0.0791 (active)
same,normalized growth,"locus YJL166W, strain qcr8, stronger effect = lower value",0.0604 (active)
same,normalized growth,"locus YJL168C, strain set2, stronger effect = lower value",0.0577 (active)
same,normalized growth,"locus YJL187C, strain SWE1 (second series), stronger effect = lower value",0.057 (active)
same,normalized growth,"locus YJL187C, strain SWE1, stronger effect = lower value",0.101 (active)
same,normalized growth,"locus YJR043C, strain POL32, stronger effect = lower value",0.0576 (active)
same,normalized growth,"locus YJR066W, strain TOR1, stronger effect = lower value",0.871 (inactive)
